Screening data as filed in PubChem BioAssay.
Compounds with a hit are over-represented: about 3.3% of the library has one in this group of screens.
PHOSPHO1 inh = PHOSPHO1 (human) inhibition; recombinant PHOSPHO1, absorbance phosphatase assay; inhibition, % at 13.3 µM; 1.1% of 290,000 active; AID 1565; in the data active means inhibition above about 60%
H9c2 protect = myocardial damage modulation in H9c2 cells. 0.63% of 360,000 active. H9c2 cardiomyocytes, H2O2 injury protection, ATPLite, 2 h. protection from H2O2 cell death, % at 20 µM. AID 588492;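 active means compounds giving at least 50% protection of heart cells from peroxide-induced death in the single-dose screen, raw or plate-pattern-corrected value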
Efflux pump inh = antifungal efflux pump inhibition, Nile Red retention; S. cerevisiae Candida pump triplex; inhibition, % at 10 µM; 0.44% of 330,000 active;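 active means plate passing quality check with inhibition over a set limit, or well fluorescence over plate mean plus 4 SD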;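 further: Nile Red retained in pooled yeast measured as flow cytometry median fluorescence; higher means more Nile Red kept so more efflux inhibition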
Calb FLC = C. albicans growth modulation with fluconazole | growth inhibition, % (concentration not given with the values) | 0.57% of 300,000 active | AID 1979 | C. albicans CaCi-2 (fluconazole-resistant clinical isolate) + fluconazole, Alamar Blue growth, 48 h;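 active means growth inhibition above about 58% in most replicates, limit read from the data, passing the limit was not always enough; inconclusive means exactly half the replicates above a set limit; inactive means most replicates below a set limit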;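 further: all wells also contain fluconazole at 8 µg/ml as a sub-toxic cotreatment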
Cl transport mod = modulators of human KCC2 chloride dependent transport; Q9H2X9; KCC2 cells, thallium flux FluoZin-2 fluorescence; B-score of Tl+ flux slope (higher = more flux/activation; lower = inhibition) at 10 µM; 2.2% of 190,000 active; AID 1456;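 active means thallium flux slope and its plate-corrected score both differing from the plate sample mean at a set confidence after two filtering rounds, in either direction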;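 further: slope of fluorescence scaled to starting intensity during 10 to 20 s after thallium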
Target sequence (Q9H2X9 whole entry, looked up): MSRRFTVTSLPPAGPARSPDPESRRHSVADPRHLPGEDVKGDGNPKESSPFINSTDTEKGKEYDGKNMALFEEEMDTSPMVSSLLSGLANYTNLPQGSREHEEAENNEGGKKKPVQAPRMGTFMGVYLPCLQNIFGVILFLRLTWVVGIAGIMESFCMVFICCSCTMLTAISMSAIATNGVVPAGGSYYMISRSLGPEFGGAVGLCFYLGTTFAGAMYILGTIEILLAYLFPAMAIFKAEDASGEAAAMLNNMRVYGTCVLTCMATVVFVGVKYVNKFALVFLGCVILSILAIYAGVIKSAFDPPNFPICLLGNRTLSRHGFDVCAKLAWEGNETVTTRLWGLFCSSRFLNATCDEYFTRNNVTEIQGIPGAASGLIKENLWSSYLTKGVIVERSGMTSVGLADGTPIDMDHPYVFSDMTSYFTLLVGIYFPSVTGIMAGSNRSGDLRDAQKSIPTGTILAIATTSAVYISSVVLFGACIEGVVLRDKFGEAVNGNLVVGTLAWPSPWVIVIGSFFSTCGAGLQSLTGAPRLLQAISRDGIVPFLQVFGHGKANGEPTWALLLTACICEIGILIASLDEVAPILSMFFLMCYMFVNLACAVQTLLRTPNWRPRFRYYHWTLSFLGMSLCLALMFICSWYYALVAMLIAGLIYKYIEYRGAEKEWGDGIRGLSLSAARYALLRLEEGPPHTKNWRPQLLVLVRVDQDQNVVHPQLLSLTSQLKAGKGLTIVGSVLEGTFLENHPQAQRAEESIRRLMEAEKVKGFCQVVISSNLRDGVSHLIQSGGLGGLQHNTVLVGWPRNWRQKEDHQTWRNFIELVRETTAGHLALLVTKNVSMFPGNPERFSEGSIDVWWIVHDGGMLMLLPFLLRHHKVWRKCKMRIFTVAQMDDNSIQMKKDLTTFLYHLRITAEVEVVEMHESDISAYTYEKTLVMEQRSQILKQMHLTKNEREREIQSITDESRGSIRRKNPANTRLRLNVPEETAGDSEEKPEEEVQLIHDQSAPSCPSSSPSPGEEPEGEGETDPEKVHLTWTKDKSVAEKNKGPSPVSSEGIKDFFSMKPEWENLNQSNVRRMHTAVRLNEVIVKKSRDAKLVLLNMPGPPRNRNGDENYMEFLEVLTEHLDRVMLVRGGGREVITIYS
KCC2 sec1 = confirmation of human KCC2 transport modulators; shares compounds with Cl transport mod; HEK293-KCC2, thallium flux, FluoZin2 fluorescence; hits give high values; normalised thallium flux (F/F0 slope) at 10 µM; 15% of 3,700 active;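 active means thallium flux slope above the same plate's solvent-only control mean plus 3 SD; inconclusive means the two replicate wells disagree; inactive means no significant difference from solvent-only control wells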
KCC2 bumet counter = bumetanide-insensitive thallium flux in KCC2 cells with ouabain, counter-screen; shares compounds with Cl transport mod; HEK293-KCC2 + bumetanide/ouabain, thallium flux FluoZin2; hits give high values; normalized thallium flux at 10 µM; 49% of 3,700 active; AID 1714;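 active means thallium entry rate above the same plate's blocked-transporter control wells by more than 3 SD; inconclusive means the two repeat wells disagree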;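 further: raw slope of fluorescence over initial fluorescence between 10 and 20 s after thallium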
KCC2 sec2 = KCC2 (human) modulation, second secondary assay. AID 1715. HEK293-KCC2, thallium flux FluoZin2 fluorescence; actives lie on both sides; F/F0 rise rate, 10–20 s post-thallium. 23% of 3,700 active. shares compounds with Cl transport mod. normalized thallium flux at 10 µM;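 active means thallium flux slope more than 3 SD above or below the plate's solvent-only control mean, mostly below; inconclusive means the two repeat wells disagreed; inactive means no significant shift from solvent-only controls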
HEK293 Tl flux = counter-screen for KCC2 modulators: effect in parental HEK293 cells. shares compounds with Cl transport mod. thallium flux FluoZin2, ouabain; baseline-ratio fluorescence slope, 10–20 s after thallium. thallium flux rate (normalised fluorescence) at 10 µM. 46% of 3,700 active. AID 1716;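 active means thallium flux rate significantly above the same plate's solvent-only control wells, beyond their mean plus 3 SD; inconclusive means the two replicate wells gave conflicting results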
KCC2 retest ouab = KCC2 (human) modulation, ouabain retest. shares compounds with Cl transport mod. HEK293-KCC2, thallium flux FluoZin2 fluorescence; bidirectional: low = inhibitor, high = activator. raw Tl+ flux slope (below DMSO = inhibition, above = activation) at 10 µM. 48% of 3,700 active;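 active means thallium flux slope beyond 3 SD from same-plate DMSO control mean in most replicates, usually higher, sometimes lower; inconclusive means repeat tests gave conflicting results; inactive means no significant difference from controls in most replicates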;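 further: slope of initial-normalized fluorescence between seconds 10 and 20 after thallium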
HEK counter2 = acts in parental HEK cells, second KCC2 counter-screen; shares compounds with Cl transport mod; HEK293 parental, thallium flux FluoZin-2 fluorescence slope; thallium flux slope at 10 µM; 33% of 3,700 active;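 active means thallium flux slope above the same plate's solvent-control mean plus 3 SD in both duplicate wells; inconclusive means duplicate wells that disagreed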;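 further: run without ouabain in cells lacking the KCC2 cotransporter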
Numbers stand for hits; 0 = inactive; ? = inconclusive; - = no result shown.

SMILES	PHOSPHO1 inh	H9c2 protect	Efflux pump inh	Calb FLC	Cl transport mod	KCC2 sec1	KCC2 bumet counter	KCC2 sec2	HEK293 Tl flux	KCC2 retest ouab	HEK counter2
Cc1ccc(COc2ccccc2-c2cc(C(=O)N/N=C/c3cccnc3)[nH]n2)cc1	0	50.2	0	0	-5.47	0	0	?	?	0.0119	0
CC(C)CN(C(=O)c1ccco1)C1CCS(=O)(=O)C1 (centres undefined)	-	0	0	0	-	-	-	-	-	-	-
Cc1ccc(C(=O)NC(=S)N2CC(C)OC(C)C2)cc1[N+](=O)[O-] (centres undefined)	89.9	0	0	0	-	0.0183	0.0371	0	0.0212	0.035	0.0126
COc1ccc(N(C(C)C(=O)N2CCC(Cc3ccccc3)CC2)S(C)(=O)=O)cc1 (centres undefined)	0	0	0	0	-3.6	?	0	0	0	0.015	0
COc1cc(OC)cc(C(=O)NC(=S)N2CCCCCC2)c1	0	0	0	0	74.4	0.0341	0.115	0.0399	0.062	0.0832	0.0212
O=C(O)c1cccc(N2C(=S)N=C(Nc3ccccc3)C23CCCCC3)c1	0	0	0	0	0	-	-	-	-	-	-
COc1ccc(-c2cc(=O)oc3c(C)c(OCC(=O)N(C)C)ccc23)cc1	-	0	0	0	-	-	-	-	-	-	-
O=C(c1ccc2c(=O)n(-c3ccccc3)c(=S)[nH]c2c1)N1CCCCC1	0	0	0	0	0	-	-	-	-	-	-
O=[N+]([O-])c1ccc(NC(=S)NCCc2ccc(Cl)cc2)cc1	0	0	0	0	-5	0	0	0.026	?	0	0
Cc1ccc(-c2csc3ncn(CC(=O)N4CCOCC4)c(=O)c23)cc1C	0	0	0	0	-	0	?	0	0	0	0
CS(=O)(=O)N(CC(=O)N1CCCC1)c1ccc2c(c1)OCCO2	0	0	0	0	-	0	0	0	0	0	0
N#CCSc1nc2cc(C(=O)N3CCCC3)ccc2c(=O)n1Cc1ccccc1	0	0	0	0	0	-	-	-	-	-	-
CCOC(=O)c1cccc(C(=O)Nc2nc3ccc(OC)cc3s2)n1	0	0	0	0	91	0.027	0.079	?	0.041	0.041	0.039
COc1ccc(C(=O)NC(=S)NNC(=O)c2ccc3ccccc3n2)cc1	0	0	0	108	57	?	0.072	?	0.067	0.063	0.042
Cn1nnc(NC(=S)NC(=O)c2ccc(-c3ccc(Br)cc3)o2)n1	0	0	0	0	5.2	0.014	0.018	0	0.017	?	0
CCCn1nnc(NC(=S)NC(=O)Cc2ccccc2)n1	0	0	0	0	-	-	-	-	-	-	-
COc1cc(/C=C(\C#N)C(=O)NCCc2ccccc2)cc(OC)c1O	0	0	0	0	-6.22	0	3.98e-05	0.0198	0.00444	0.00912	?
COc1ccc(NC(=O)c2cccc(OS(=O)(=O)N(C)C)c2)cc1	0	0	0	0	0	-	-	-	-	-	-
Cc1ccc(Cn2c(=S)[nH]c3ccc(N4CCOCC4)cc3c2=O)o1	0	0	0	?	14	0	0.0098	0	?	0	0
Cc1nc(Nc2ccc3c(c2)OCCO3)c2c(C)c(C)sc2n1	0	0	0	0	7.1	0	0.021	0.039	0.019	0.031	0.021
CCCn1c(SCC(=O)N2CCc3ccccc32)nnc1-c1ccco1	0	0	0	0	0	-	-	-	-	-	-
COc1ccc(S(=O)(=O)Nc2ccccc2C(=O)NCc2ccco2)cc1Br	0	0	0	0	-4.1	?	0	0.023	0.0049	0.012	0.0083
